Measured values: the supplement of paper PMC8728848
The entries come from a sample that favours the strongest signals as a whole.

What was measured:
Test in all cases: glycan array binding signal (z-score within array); higher = stronger binding
Settings in all cases: glycan notation: IUPAC condensed, linker removed
[1] = target: Fuc(a1-2)Gal(b1-3)GlcNAc(b1-3)[Gal(b1-4)GlcNAc(b1-6)]Gal(b1-4)Glc
In short: (§1)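 Arrays were curated from the Consortium for Functional Glycomics database, 3228 in total, and kept only where the protein sequence was available. Binding is expressed as a within-array Z-score. This score was averaged across arrays of the same protein sequence at different concentrations or buffers and across linkers, and negative values can be read as non-binding.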

[2] = target: Fuc(a1-2)Gal(b1-4)[Fuc(a1-3)]GlcNAc(b1-2)[Fuc(a1-2)Gal(b1-4)[Fuc(a1-3)]GlcNAc(b1-4)]Man(a1-3)[Fuc(a1-2)Gal(b1-4)[Fuc(a1-3)]GlcNAc(b1-2)Man(a1-6)]Man(b1-4)GlcNAc(b1-4)GlcNAc
In short: as §1

[3] = target: Fuc(a1-2)[Gal(a1-3)]Gal(b1-3)GalNAc
In short: as §1

[4] = target: Fuc(a1-2)[Gal(a1-3)]Gal(b1-3)GalNAc(b1-3)Gal(a1-4)Gal(b1-4)Glc
In short: as §1

[5] = target: Fuc(a1-2)[GalNAc(a1-3)]Gal(b1-3)GlcNAc(b1-2)Man(a1-3)[Fuc(a1-2)[GalNAc(a1-3)]Gal(b1-3)GlcNAc(b1-2)Man(a1-6)]Man(b1-4)GlcNAc(b1-4)GlcNAc
In short: as §1

[6] = target: Fuc(a1-2)[GalNAc(a1-3)]Gal(b1-4)GlcNAc(b1-2)Man(a1-3)[Fuc(a1-2)[GalNAc(a1-3)]Gal(b1-4)GlcNAc(b1-2)Man(a1-6)]Man(b1-4)GlcNAc(b1-4)GlcNAc
In short: as §1

[7] = target: Fuc(a1-3)[Gal(b1-4)]GlcNAc(b1-3)GalNAc
In short: as §1

[8] = target: Fuc(a1-3)[Gal(b1-4)]GlcNAc(b1-6)GalNAc
In short: as §1

[9] = target: Fuc(a1-3)[Gal3S(b1-4)]GlcNAc
In short: as §1

Fuc(a1-4)GlcNAc = target: Fuc(a1-4)GlcNAc
In short: as §1

Gal(a1-2)Gal = target: Gal(a1-2)Gal
In short: as §1

Gal(a1-3)Gal = target: Gal(a1-3)Gal
In short: as §1

Gal(a1-3)Gal(b1-3)GlcNAc = target: Gal(a1-3)Gal(b1-3)GlcNAc
In short: as §1

[10] = target: Gal(a1-3)Gal(b1-3)GlcNAc(b1-2)Man(a1-3)[Gal(a1-3)Gal(b1-3)GlcNAc(b1-2)Man(a1-6)]Man(b1-4)GlcNAc(b1-4)GlcNAc
In short: as §1

Gal(a1-3)Gal(b1-4)Glc = target: Gal(a1-3)Gal(b1-4)Glc
In short: as §1

[11] = target: Gal(b1-3)GalNAc(b1-4)Gal(b1-4)Glc
In short: as §1

[12] = target: Gal(b1-3)GlcNAc(b1-3)Gal(b1-4)GlcNAc
In short: as §1

[13] = target: Gal(b1-4)GlcNAc(b1-2)Man(a1-3)[GlcNAc(b1-2)Man(a1-6)]Man(b1-4)GlcNAc(b1-4)GlcNAc
In short: as §1

[14] = target: Gal(b1-4)GlcNAc(b1-2)Man(a1-3)[GlcNAc(b1-4)][Gal(b1-4)GlcNAc(b1-2)Man(a1-6)]Man(b1-4)GlcNAc(b1-4)GlcNAc
In short: as §1

[15] = target: Gal(b1-4)GlcNAc(b1-2)Man(a1-6)Man(b1-4)GlcNAc(b1-4)GlcNAc
In short: as §1

[16] = target: Gal(b1-4)GlcNAc(b1-2)Man(a1-6)[Man(a1-3)]Man(b1-4)GlcNAc(b1-4)GlcNAc
In short: as §1

[17] = target: Gal(b1-4)GlcNAc(b1-2)[Gal(b1-4)GlcNAc(b1-6)]Man(a1-6)[GlcNAc(b1-4)][Gal(b1-4)GlcNAc(b1-2)Man(a1-3)]Man(b1-4)GlcNAc(b1-4)GlcNAc
In short: as §1

[18] = target: Gal(b1-4)GlcNAc(b1-3)Gal(b1-4)GlcNAc(b1-2)[Gal(b1-4)GlcNAc(b1-3)Gal(b1-4)GlcNAc(b1-6)]Man(a1-6)[Gal(b1-4)GlcNAc(b1-3)Gal(b1-4)GlcNAc(b1-2)Man(a1-3)]Man(b1-4)GlcNAc(b1-4)GlcNAc
In short: as §1

[19] = target: Gal(b1-4)GlcNAc(b1-3)Gal(b1-4)GlcNAc(b1-2)[Gal(b1-4)GlcNAc(b1-3)Gal(b1-4)GlcNAc(b1-6)]Man(a1-6)[Gal(b1-4)GlcNAc(b1-3)Gal(b1-4)GlcNAc(b1-2)Man(a1-3)]Man(b1-4)GlcNAc(b1-4)[Fuc(a1-6)]GlcNAc
In short: as §1

[20] = target: Gal(b1-4)GlcNAc(b1-3)Gal(b1-4)GlcNAc(b1-3)Gal(b1-4)GlcNAc(b1-3)Gal(b1-4)GlcNAc(b1-3)Gal(b1-4)GlcNAc(b1-2)[Gal(b1-4)GlcNAc(b1-3)Gal(b1-4)GlcNAc(b1-3)Gal(b1-4)GlcNAc(b1-3)Gal(b1-4)GlcNAc(b1-3)Gal(b1-4)GlcNAc(b1-6)]Man(a1-6)[Gal(b1-4)GlcNAc(b1-3)Gal(b1-4)GlcNAc(b1-3)Gal(b1-4)GlcNAc(b1-3)Gal(b1-4)GlcNAc(b1-3)Gal(b1-4)GlcNAc(b1-2)Man(a1-3)]Man(b1-4)GlcNAc(b1-4)[Fuc(a1-6)]GlcNAc
In short: as §1

[21] = target: Gal3S(b1-4)[Fuc(a1-3)]GlcNAc
In short: as §1

B1: rEtpA (Escherichia coli) (protein)
chain: MNRIYKLKFDKRRNELVVVSEITTGVGNAKATGSVEGEKSPRRGVRAMALSLLSGMMIMAHPAMSANLPTGGQIVAGSGSIQTPSGNQMNIHQNSQNMVANWNSFDIGKGNTVQFDQPSSSAVALNRVVGGGESQIMGNLKANGQVFLVNPNGVLFGEGASVSTSGFVASTRDIKNDDFMNRRYTFSGGQKAGAAIVNQGELTTNAGGYIVLAADRVSNSGTIRTPGGKTVLAASERITLQLDNGGLMSVQVTGDVVNALVENRGLVSARDGQVYLTALGRGMLMNTVLNVSGVVEASGMHRQDGNIVLDGGDSGVVHLSGTLQADNASGQGGKVVVQGKNILLDKGSNITATGGQGGGEVYVGGGWQGKDSNIRNADKVVMQGGARIDVSATQQGNGGTAVLWSDSYTNFHGQISAKGGETGGNGGRVETSSHGNLQAFGTVSASAKKGKAGNWLLDSADITIVNGSNVSKTETTQSPPHTQFAPTAAGSAVSNTSINNRLNNGTSVTILTHRTRTGTAQGGNITVNAAINKSNGSDVNLTLQAGGNITVNNSITSTEGKLNVNLSGARTSNGSITISNNANITTNGGDITVGTTNTSNRVNISINNTTLNASNGNIQLTGTGTDSGILFAGNNRLTASNIALTGNSTSGNAINLTGTATLNATNNITLTGSSTSGNAINLKGNNTLTASNITLTGESTSGNAINLTDTTGTTTLNATNNITMQGTRVQIKHSNITAGNFALNATVAGSEISNTTLTATNNINLAAKTNSASSGVYLKDARITSTNGSITANGTATANGKATHLDGNVTLNASNGRIKLTGNGHGSASGILFAGNNRLTASNIALTGNSTSGNAINLTGTATLNATNDITLTGSSTSGNAINLTGTATLNATNNITLTGSSTSGNAINLKGNNTLTASNITLTGESTSGNAINLTDTTGTTTLNATNNITMQGTRVQIKHSNITAGNFALNATVAGSEISNTTLTATNNINLAAKTNSASSGVYLKDARITSTNGSITANGTATANGKATHLDGNVTLNASNGRIKLTGNGHGSASGILFAGNNRLTASNIALTGNSTSGNAINLTGTATLNATNDITLTGSSTSGNAINLTGTATLNATNNITLTGSSTSGNAINLKGNNTLTASNITLTGESTSGNAINLTDTTGTTTLNATNNITMQGTRVQIKHSNITAGNFALNATVAGSEISNTTLTATNNINLAAKTNSASSGVYLKDARITSTNGSITANGTATANGKATHLDGNVTLNASNGRIKLTGNGHGSASGILFAGNNRLTASNIALTGNSTSGNAINLTGTATLNATNDITLTGSSTSGNAINLTGTATLNATNNITLTGSSTSGNAINLKGNNTLTASNITLTGESTSGNAINLTDTTGTTTLNATNNITMQGTRVQIKHSNITAGNFALNATVAGSEISNTTLTATNNINLAAKTNSASSGVYLKDARITSTNGSITTNGTATANGKATHLDGNVTLNASNGRIKLTGNGHGSASGILFAGNNRLTASNIALTGNSTSGNAINLTGTATLNATNDITLTGSSTSGNAINLTGTATLNATNNITLTGSSTSGNAINLKGNNTLTASNITLTGESTSGNAINLTDTTGTTTLNATNNITMQGTRVQIKHSNITAGNFALNATVAGSEISNTTLTATNNINLAAKTNSASSGVYLKDARITSTNGSITANGTAPANDNATYLDGNVTLNASNGSIKLTGNGNGSTSGILFAGNNTLTASNITLTGNSEVYWQKLGPEQKLISEEDLNSAVDHHHHHH
- glycan array binding signal (z-score) [1]: -0.058
- glycan array binding signal (z-score) [2]: -0.225
- glycan array binding signal (z-score) [3]: 0.413
- glycan array binding signal (z-score) [4]: -0.241
- glycan array binding signal (z-score) [5]: -0.328
- glycan array binding signal (z-score) [6]: -0.09
- glycan array binding signal (z-score) [7]: -0.358
- glycan array binding signal (z-score) [8]: -0.192
- glycan array binding signal (z-score) [9]: -0.102
- glycan array binding signal (z-score) (Fuc(a1-4)GlcNAc): 2.8
- glycan array binding signal (z-score) (Gal(a1-2)Gal): 0.054
- glycan array binding signal (z-score) (Gal(a1-3)Gal): 2.11
- glycan array binding signal (z-score) (Gal(a1-3)Gal(b1-3)GlcNAc): 1.87
- glycan array binding signal (z-score) [10]: 0.182
- glycan array binding signal (z-score) (Gal(a1-3)Gal(b1-4)Glc): -0.179
- glycan array binding signal (z-score) [11]: -0.272
- glycan array binding signal (z-score) [12]: -0.457
- glycan array binding signal (z-score) [13]: -0.408
- glycan array binding signal (z-score) [14]: -0.274
- glycan array binding signal (z-score) [15]: -0.376
- glycan array binding signal (z-score) [16]: 0.021
- glycan array binding signal (z-score) [17]: -0.309
- glycan array binding signal (z-score) [18]: -0.106
- glycan array binding signal (z-score) [19]: -0.356
- glycan array binding signal (z-score) [20]: -0.351
- glycan array binding signal (z-score) [21]: -0.202
